From paper PMC8384837, “Expanding the binding specificity for RNA recognition by a PUF domain”
Residue numbers refer to the chain shown, from its start.

What was measured:
Test in all cases: yeast three-hybrid, YBZ-1, SC-Leu-His + 0.5 mM 3-AT, 4 days
Settings in all cases: tags: N-Gal4 AD-HA kept; label: inside an RPR1-promoter hybrid RNA with tandem MS2 sites; ssRNA
[1] = biological target: PUM1 PUF domain R8-PFH (Homo sapiens, UniProt Q14671 828-1176, N1122P;Y1123F;Q1126H)
Summary of the method: (§1)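 The interaction score is the logarithmic change in variant frequency from input to selection. It uses log2, with a pseudocount of 1 for absent variants, and frequencies came from PCR-amplified, Illumina-sequenced repeat regions. The libraries were Pumilio-1 PUF domains randomized at the three base-contacting residues per repeat, co-expressed with matching RNA elements in strain YBZ-1 (LexA–MS2 coat fusion, HIS3 reporter). Plating lasted four days on SC-Leu (input) or SC-Leu-His + 0.5 mM 3-AT (selection).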

[2] = biological target: PUM1 PUF domain R8-RRH (Homo sapiens, UniProt Q14671 828-1176, N1122R;Y1123R;Q1126H)
PUM1 PUF domain R8-RRH, sequence (Q14671 828-1176 N1122R/Y1123R/Q1126H): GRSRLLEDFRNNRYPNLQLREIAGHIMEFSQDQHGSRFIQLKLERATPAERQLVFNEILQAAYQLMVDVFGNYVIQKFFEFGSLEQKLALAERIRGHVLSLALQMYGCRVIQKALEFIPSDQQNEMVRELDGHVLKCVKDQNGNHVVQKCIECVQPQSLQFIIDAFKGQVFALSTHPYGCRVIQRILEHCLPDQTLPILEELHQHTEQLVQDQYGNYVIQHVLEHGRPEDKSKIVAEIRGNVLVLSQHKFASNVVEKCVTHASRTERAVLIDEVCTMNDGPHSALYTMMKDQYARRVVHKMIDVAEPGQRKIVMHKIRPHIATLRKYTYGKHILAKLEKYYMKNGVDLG
Summary of the method: as §1

[3] = biological target: PUM1 PUF domain R3-PYY (Homo sapiens, UniProt Q14671 828-1176, C935P;R936Y;Q939Y)
PUM1 PUF domain R3-PYY, sequence (Q14671 828-1176 C935P/R936Y/Q939Y): as the sequence (Q14671 828-1176 N1122R/Y1123R/Q1126H) above, with C108P, R109Y, Q112Y, R295N, R296Y, H299Q counted along it
Summary of the method: as §1

[4] = biological target: PUM1 PUF domain R3-GRW (Homo sapiens, UniProt Q14671 828-1176, C935G;Q939W)
PUM1 PUF domain R3-GRW, sequence (Q14671 828-1176 C935G/Q939W): as the sequence (Q14671 828-1176 N1122R/Y1123R/Q1126H) above, with C108G, Q112W, R295N, R296Y, H299Q counted along it
Summary of the method: as §1

[5] = biological target: PUM1 PUF domain R5-QSR (Homo sapiens, UniProt Q14671 828-1176, C1007Q;R1008S;Q1011R)
PUM1 PUF domain R5-QSR, sequence (Q14671 828-1176 C1007Q/R1008S/Q1011R): as the sequence (Q14671 828-1176 N1122R/Y1123R/Q1126H) above, with C180Q, R181S, Q184R, R295N, R296Y, H299Q counted along it
Summary of the method: as §1

[6] = biological target: PUM1 PUF domain R5-TRM (Homo sapiens, UniProt Q14671 828-1176, C1007T;Q1011M)
PUM1 PUF domain R5-TRM, sequence (Q14671 828-1176 C1007T/Q1011M): as the sequence (Q14671 828-1176 N1122R/Y1123R/Q1126H) above, with C180T, Q184M, R295N, R296Y, H299Q counted along it
Summary of the method: as §1

[7] = biological target: PUM1 PUF domain R5-KHC (Homo sapiens, UniProt Q14671 828-1176, C1007K;R1008H;Q1011C)
Summary of the method: as §1

[8] = biological target: PUM1 PUF domain R8-VWK (Homo sapiens, UniProt Q14671 828-1176, N1122V;Y1123W;Q1126K)
Summary of the method: as §1

[9] = biological target: T1, PUM1 PUF domain R6-SYS (Homo sapiens, UniProt Q14671 828-1176, N1043S;Q1047S)
T1 sequence: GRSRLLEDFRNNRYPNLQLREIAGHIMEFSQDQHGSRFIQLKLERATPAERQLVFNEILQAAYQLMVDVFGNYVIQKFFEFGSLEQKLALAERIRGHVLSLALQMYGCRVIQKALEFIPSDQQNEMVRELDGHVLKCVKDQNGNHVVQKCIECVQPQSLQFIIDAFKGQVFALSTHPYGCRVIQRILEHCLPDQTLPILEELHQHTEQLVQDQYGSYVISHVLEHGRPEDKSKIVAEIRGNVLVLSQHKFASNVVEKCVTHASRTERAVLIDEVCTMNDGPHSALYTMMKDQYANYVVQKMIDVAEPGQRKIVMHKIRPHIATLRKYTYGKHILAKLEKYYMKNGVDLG
Summary of the method: as §1

[10] = biological target: T2, PUM1 PUF domain R6-AFG (Homo sapiens, UniProt Q14671 828-1176, N1043A;Y1044F;Q1047G)
T2 sequence: T1 sequence with S216A, Y217F, S220G
Summary of the method: as §1

[11] = biological target: PUM1 PUF domain R5-PMK (Homo sapiens, UniProt Q14671 828-1176, C1007P;R1008M;Q1011K)
PUM1 PUF domain R5-PMK, sequence (Q14671 828-1176 C1007P/R1008M/Q1011K): as the sequence (Q14671 828-1176 N1122R/Y1123R/Q1126H) above, with C180P, R181M, Q184K, R295N, R296Y, H299Q counted along it
Summary of the method: as §1

[12] = biological target: PUM1 PUF domain R4-VNS (Homo sapiens, UniProt Q14671 828-1176, N971V;H972N;Q975S)
PUM1 PUF domain R4-VNS, sequence (Q14671 828-1176 N971V/H972N/Q975S): as the sequence (Q14671 828-1176 N1122R/Y1123R/Q1126H) above, with N144V, H145N, Q148S, R295N, R296Y, H299Q counted along it
Summary of the method: as §1

[13] = biological target: PUM1 PUF domain R3-EFE (Homo sapiens, UniProt Q14671 828-1176, C935E;R936F;Q939E)
Summary of the method: as §1

[14] = biological target: PUM1 PUF domain R3-RTL (Homo sapiens, UniProt Q14671 828-1176, C935R;R936T;Q939L)
Summary of the method: as §1

[15] = biological target: PUM1 PUF domain R5-RMT (Homo sapiens, UniProt Q14671 828-1176, C1007R;R1008M;Q1011T)
PUM1 PUF domain R5-RMT, sequence (Q14671 828-1176 C1007R/R1008M/Q1011T): as the sequence (Q14671 828-1176 N1122R/Y1123R/Q1126H) above, with C180R, R181M, Q184T, R295N, R296Y, H299Q counted along it
Summary of the method: as §1

[16] = biological target: PUM1 PUF domain R2-RHE (Homo sapiens, UniProt Q14671 828-1176, N899R;Y900H;Q903E)
PUM1 PUF domain R2-RHE, sequence (Q14671 828-1176 N899R/Y900H/Q903E): as the sequence (Q14671 828-1176 N1122R/Y1123R/Q1126H) above, with N72R, Y73H, Q76E, R295N, R296Y, H299Q counted along it
Summary of the method: as §1

[17] = biological target: PUM1 PUF domain R2-KKG (Homo sapiens, UniProt Q14671 828-1176, N899K;Y900K;Q903G)
Summary of the method: as §1

[18] = biological target: PUM1 PUF domain R5-SRQ (Homo sapiens, UniProt Q14671 828-1176, C1007S)
Summary of the method: as §1

PUM1 PUF domain R8-PFH, sequence (Q14671 828-1176 N1122P/Y1123F/Q1126H): as the sequence (Q14671 828-1176 N1122R/Y1123R/Q1126H) above, with R295P, R296F counted along it

GGCUAGAACUAGUGGAUCCCCCGGCGCCCGGCGGCUCGAGCCCGGGUAAGCGUAAAUAGUCUGCAUGCCGCCGGGCGCCAUGCCUGCAGGUCGACUCUAGAAAACAUG
binding signal [1]: 2.98 log2 enrichment (interaction score) | binding signal [2]: 2.65 log2 enrichment (interaction score)

GGCUAGAACUAGUGGAUCCCCCGGCGCCCGGCGGCUCGAGCCCGGGUAAGUGUAAAUAGUCUGCAUGCCGCCGGGCGCCAUGCCUGCAGGUCGACUCUAGAAAACAUG
binding signal [2]: 0.67 log2 enrichment (interaction score) | binding signal [3]: 6.39 log2 enrichment (interaction score) | binding signal [4]: 4.33 log2 enrichment (interaction score) | binding signal [5]: 1.54 log2 enrichment (interaction score) | binding signal [6]: 2.74 log2 enrichment (interaction score) | binding signal [7]: 3.4 log2 enrichment (interaction score) | binding signal [8]: 4.11 log2 enrichment (interaction score) | binding signal [9]: 3 log2 enrichment (interaction score) | binding signal [10]: 3.11 log2 enrichment (interaction score)

GGCUAGAACUAGUGGAUCCCCCGGCGCCCGGCGGCUCGAGCCCGGGUAAGUGUUAAUAGUCUGCAUGCCGCCGGGCGCCAUGCCUGCAGGUCGACUCUAGAAAACAUG
binding signal [11]: 2.73 log2 enrichment (interaction score) | binding signal [7]: 6.52 log2 enrichment (interaction score)

GGCUAGAACUAGUGGAUCCCCCGGCGCCCGGCGGCUCGAGCCCGGGUAAGUGUAUAUAGUCUGCAUGCCGCCGGGCGCCAUGCCUGCAGGUCGACUCUAGAAAACAUG
binding signal [12]: 2.92 log2 enrichment (interaction score)

GGCUAGAACUAGUGGAUCCCCCGGCGCCCGGCGGCUCGAGCCCGGGUAAGUGUACAUAGUCUGCAUGCCGCCGGGCGCCAUGCCUGCAGGUCGACUCUAGAAAACAUG
binding signal [12]: 1.91 log2 enrichment (interaction score)

GGCUAGAACUAGUGGAUCCCCCGGCGCCCGGCGGCUCGAGCCCGGGUAAGUGUAAUUAGUCUGCAUGCCGCCGGGCGCCAUGCCUGCAGGUCGACUCUAGAAAACAUG
binding signal [4]: 0.31 log2 enrichment (interaction score) | binding signal [13]: 3.56 log2 enrichment (interaction score) | binding signal [14]: 2.61 log2 enrichment (interaction score)

GGCUAGAACUAGUGGAUCCCCCGGCGCCCGGCGGCUCGAGCCCGGGUAAGUGUCAAUAGUCUGCAUGCCGCCGGGCGCCAUGCCUGCAGGUCGACUCUAGAAAACAUG
binding signal [15]: 3.58 log2 enrichment (interaction score) | binding signal [5]: 4.21 log2 enrichment (interaction score)

GGCUAGAACUAGUGGAUCCCCCGGCGCCCGGCGGCUCGAGCCCGGGUAAGUGUAAAGAGUCUGCAUGCCGCCGGGCGCCAUGCCUGCAGGUCGACUCUAGAAAACAUG
binding signal [16]: 3.71 log2 enrichment (interaction score) | binding signal [17]: 7.11 log2 enrichment (interaction score)

GGCUAGAACUAGUGGAUCCCCCGGCGCCCGGCGGCUCGAGCCCGGGUAAGUGUAAGUAGUCUGCAUGCCGCCGGGCGCCAUGCCUGCAGGUCGACUCUAGAAAACAUG
binding signal [13]: 5.2 log2 enrichment (interaction score)

GGCUAGAACUAGUGGAUCCCCCGGCGCCCGGCGGCUCGAGCCCGGGUAAGUGUGAAUAGUCUGCAUGCCGCCGGGCGCCAUGCCUGCAGGUCGACUCUAGAAAACAUG
binding signal [18]: 3.6 log2 enrichment (interaction score)
